According to PubChem BioAssay (EPA / NIEHS):
Active and inactive are the calls of the source. Rule for the calls: active = hit-call score of the fitted dose curve at least 0.9, where 1 is the maximum; inactive = score below 0.9.

Experiments:
[1] = APR_HepG2_CellCycleArrest_24hr: Apredica 24-hour HepG2 Assay for Cell Cycle Arrest (AID 2282905); conditions: imaging, actives raise or lower the signal;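 note: cell cycle arrest scored as ratio of 2N to 4N nuclear DNA content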
Outline: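 Cell cycle arrest is scored from nuclear DNA content measured by high-content imaging of Hoechst 33342-stained HepG2 cells following 24-hour treatment at ten concentrations up to 200 uM, with DMSO as baseline.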

[2] = APR_HepG2_CellLoss_24hr: Apredica 24-hour HepG2 Assay for Cell Loss (AID 2282908); conditions: high-content imaging;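 for AC50: fit in both directions so a hit may be cell loss or gain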
Outline: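 Cell number is quantified by fluorescence imaging of Hoechst 33342-stained nuclei following dosing at 0.39–200 uM in 0.5% DMSO. Curves are fitted in both directions from the DMSO baseline.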

[3] = APR_HepG2_MitoMembPot_24hr: Apredica 24-hour HepG2 Assay for Mitochondrial Membrane Potential (AID 2282911); conditions: imaging, actives raise or lower the signal
Outline: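 Human hepatoma HepG2 cultures received ten compound concentrations up to 200 uM for 24 hr. Membrane-potential dye signal, captured by automated fluorescence microscopy, was scored for gain or loss against DMSO controls.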

[4] = APR_HepG2_MitoMass_24hr: Apredica 24-hour HepG2 Assay for Mitochondrial Mass (AID 2282912); conditions: high-content imaging, actives raise or lower the signal
Outline: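 The liver line HepG2 was dosed in duplicate across a 0.39–200 uM series, with final DMSO held at 0.5% v/v, and harvested at 24 hr. High-content imaging measured mitochondrial dye staining.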

[5] = APR_HepG2_p53Act_24hr: Apredica 24-hour HepG2 Assay for p53 Activation (AID 2282913); conditions: high-content imaging, actives raise or lower the signal;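 note: p53 protein immunofluorescence averaged per cell in HepG2 with Hoechst nuclei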
Outline: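 Automated fluorescence imaging quantifies p53 immunostaining in HepG2 cells after a 24 hr exposure (0.39–200 uM, duplicate, 0.5% DMSO). Nuclei are located by Hoechst 33342 staining.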

[6] = APR_HepG2_CellCycleArrest_72hr: Apredica 72-hour HepG2 Assay for Cell Cycle Arrest (AID 2282914); conditions: high-content imaging, actives raise or lower the signal
Outline: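 Cell cycle arrest in HepG2 was scored from nuclear DNA content after 72 hr compound treatment (0.39–200 uM). Activity, either gain or loss, was fitted against the DMSO baseline.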

[7] = APR_HepG2_CellLoss_72hr: Apredica 72-hour HepG2 Assay for Cell Loss (AID 2282915); conditions: high-content imaging
Outline: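 HepG2 cells were exposed for 72 hr to compounds at 0.39–200 uM (ten concentrations, duplicate) in 0.5% v/v final DMSO. Nuclei were stained with Hoechst 33342 after 3.7% formaldehyde fixation, imaged at 20x, and counted; fits bidirectional versus DMSO.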

[8] = APR_HepG2_P-H2AX_72hr: Apredica 72-hour HepG2 Assay for H2AX Phosphorylation (AID 2282916); conditions: imaging, actives raise or lower the signal;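 note: phospho-histone H2A.x immunostain intensity per cell marking DNA damage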
Outline: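 Following 72 hr treatment with 0.39–200 uM compound, HepG2 cells were formaldehyde-fixed, permeabilized and stained for phospho-H2A.x; signal was measured by high-content imaging and fitted bidirectionally against DMSO controls.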

[9] = APR_HepG2_MitoMembPot_72hr: Apredica 72-hour HepG2 Assay for Mitochondrial Membrane Potential (AID 2282917); conditions: imaging, actives raise or lower the signal
Outline: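 HepG2 cells exposed 72 h to compounds at 0.39–200 uM (0.5% v/v DMSO, duplicates); MitoTracker Red CMXRos 250 nM loaded 30 min before 3.7% formaldehyde fixation, imaged by HCS fluorescence. Bidirectional fit versus DMSO.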

[10] = APR_HepG2_MicrotubuleCSK_72hr: Apredica 72-hour HepG2 Assay for Microtubule CSK Stabilty (AID 2282919); conditions: HepG2 microtubule cytoskeleton, high-content imaging, actives raise or lower the signal
Outline: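 HepG2 human liver cells were dosed for 72 h at ten concentrations from 0.39 to 200 uM in duplicate (0.5% v/v DMSO final). Fixed, permeabilized cells were immunostained for alpha-tubulin (Cy5) with a Hoechst counterstain and imaged at 20x.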

[11] = APR_HepG2_P-H2AX_24hr: Apredica 24-hour HepG2 Assay for H2AX Phosphorylation (AID 2282920); conditions: high-content imaging, actives raise or lower the signal
Outline: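 Signal comes from a FITC-labeled secondary detecting phospho-histone H2A.x in fixed HepG2 cells, quantified by automated imaging at 20x. Dosing ran 24 hr across 0.39–200 uM with 0.5% v/v DMSO.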

[12] = APR_HepG2_StressKinase_72hr: Apredica 72-hour HepG2 Assay for Stress Kinase (AID 2282921); conditions: HepG2 stress kinase (phospho-c-Jun) imaging, actives raise or lower the signal
Outline: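 Fluorescence intensity of Cy3-tagged anti-phospho-c-Jun antibody, quantified per cell from Hoechst-defined nuclei across six images per well, served as the read-out following 72 h exposure (0.39–200 uM, 0.5% v/v DMSO).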

[13] = APR_HepG2_StressKinase_24hr: Apredica 24-hour HepG2 Assay for Stress Kinase (AID 2282922); conditions: HepG2 stress kinase (phospho-c-Jun) imaging, actives raise or lower the signal
Outline: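 HepG2 cells exposed 24 hr to compound at 0.39–200 uM (10 concentrations, duplicate), 0.5% v/v DMSO final. Fixed in 3.7% formaldehyde, permeabilized with Triton X-100, immunolabeled for phospho-c-Jun with Hoechst 33342; HCS fluorescence imaging, bidirectional fit versus DMSO.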

[14] = APR_HepG2_p53Act_72hr: Apredica 72-hour HepG2 Assay for p53 Activation (AID 2282923); conditions: high-content imaging, actives raise or lower the signal;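 note: average cellular p53 protein immunofluorescence intensity in HepG2 cells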
Outline: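 HepG2 monolayers receive test compounds in duplicate at ten concentrations (0.39 through 200 uM) for 72 hr. They are then formaldehyde-fixed, antibody-labelled for p53, Hoechst-stained and imaged, with activity fitted bidirectionally versus DMSO.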

[15] = APR_HepG2_MitoMass_72hr: Apredica 72-hour HepG2 Assay for Mitochondrial Mass (AID 2282924); conditions: high-content imaging, actives raise or lower the signal;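 note: MitoTracker Red CMXRos stain intensity per cell imaged as mitochondrial mass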
Outline: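 HepG2 cells were exposed for 72 hr to compounds at 0.39–200 uM (ten concentrations, duplicate, 0.5% v/v DMSO final). Live cells were stained with 250 nM MitoTracker Red CMXRos for 30 min, then fixed in 3.7% formaldehyde and imaged by HCS fluorescence.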

[16] = APR_HepG2_MitoticArrest_24hr: Apredica 24-hour HepG2 Assay for Mitotic Arrest (AID 2282910); conditions: high-content imaging, actives raise or lower the signal
Outline: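 HepG2 human liver cells were exposed to compounds at 0.39–200 uM (10 concentrations, duplicate) in 0.5% v/v DMSO for 24 hr, then fixed and immunostained for phospho-histone H3 with Hoechst 33342. Mitotic arrest came from HCS fluorescent imaging, fitted bidirectionally against DMSO.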

[17] = APR_HepG2_MitoticArrest_72hr: Apredica 72-hour HepG2 Assay for Mitotic Arrest (AID 2282918); conditions: high-content imaging, actives raise or lower the signal
Outline: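 Mitotic arrest in HepG2 is scored from phospho-histone H3 staining after 72 hr dosing across 0.39–200 uM, with DMSO at 0.5% v/v. Nuclei are identified by Hoechst 33342 and fluorescence intensity is quantified per cell.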

[18] = APR_HepG2_MicrotubuleCSK_24hr: Apredica 24-hour HepG2 Assay for Microtubule CSK Stabilty (AID 2282909); conditions: HepG2 microtubule cytoskeleton imaging, actives raise or lower the signal
Outline: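 Steps: dose HepG2 for 24 h (0.39–200 uM, 0.5% DMSO); fix 30 min in 3.7% formaldehyde at room temperature; permeabilize; stain alpha-tubulin 60 min; image microtubule cytoskeleton at 20x. Signal change fitted in both directions relative to DMSO.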

Measured: AC50

COC(=O)c1ccccc1C(=O)O
inactive: [1] | [2] | [3] | [4] | [5] | [6] | [7] | [8] | [9] | [10] | [11] | [12] | [13] | [14] | [15]

C[C@]12CC[C@@H]3c4ccc(O)cc4C[C@@H](CCCCCCCCCS(=O)CCCC(F)(F)C(F)(F)F)[C@H]3[C@@H]1CC[C@@H]2O (some centres undefined)
inactive: [1] | [2] | [16] | [3] | [4] | [5] | [6] | [8] | [10] | [11] | [12] | [13] | [14] | [15]
active: [9] 22 µM

O=C(c1ccc(O)cc1O)c1ccc(O)cc1O
inactive: [1] | [2] | [4] | [5] | [6] | [8] | [9] | [10] | [11] | [12] | [13] | [14]
active: [3] 2.29 µM | [15] 4.43 µM

CCN(CC)C(=O)c1cccc(C)c1
inactive: [1] | [2] | [3] | [4] | [6] | [8] | [9] | [17] | [10] | [11] | [12] | [13] | [15]

S=C([S-])NCCNC(=S)[S-].[Mn+2]
inactive: [1] | [2] | [18] | [3] | [4] | [8] | [9] | [11] | [12] | [13]
active: [6] 82.9 µM | [10] 103 µM | [15] 166 µM

CCC(C)OC(=O)N1CCCCC1CCO (centres undefined)
inactive: [1] | [2] | [18] | [3] | [4] | [5] | [6] | [7] | [8] | [9] | [10] | [11] | [12] | [13] | [14] | [15]

COc1c(Cl)ccc(Cl)c1C(=O)O
inactive: [1] | [2] | [3] | [4] | [6] | [8] | [9] | [10] | [11] | [12] | [13] | [15]

CCCCC(CC)COC(=O)c1ccccc1C(=O)O (centres undefined)
inactive: [1] | [2] | [3] | [4] | [5] | [6] | [8] | [9] | [17] | [10] | [11] | [12] | [13] | [14] | [15]

CCOC(=O)C(C)Oc1ccc(Oc2nc3ccc(Cl)cc3o2)cc1 (centres undefined)
inactive: [1] | [2] | [16] | [3] | [4] | [5] | [6] | [8] | [9] | [10] | [11] | [12] | [13] | [14] | [15]

CC(=O)[C@H]1CC[C@H]2[C@@H]3CCC4=CC(=O)CC[C@]4(C)[C@H]3CC[C@]12C
active: [1] 169 µM | [2] 101 µM | [18] 104 µM | [4] 106 µM | [5] 94.1 µM | [6] 165 µM | [8] 94.1 µM | [11] 116 µM | [14] 97.2 µM
inactive: [3] | [9] | [10] | [12] | [13] | [15]

COC(=O)c1cccc(C)c1S(=O)(=O)NC(=O)Nc1nc(OCC(F)(F)F)nc(N(C)C)n1
active: [9] 1.33 µM
inactive: [1] | [2] | [3] | [4] | [5] | [6] | [8] | [17] | [10] | [11] | [12] | [13] | [14] | [15]

COC(=O)CSc1cc(N=c2sc(=O)n3n2CCCC3)c(F)cc1Cl
active: [2] 103 µM | [7] 98.9 µM
inactive: [1] | [3] | [4] | [5] | [6] | [8] | [9] | [10] | [11] | [12] | [13] | [14] | [15]

c1ccc(Nc2ccccc2)cc1
inactive: [1] | [2] | [16] | [3] | [4] | [5] | [6] | [8] | [9] | [17] | [10] | [11] | [12] | [13] | [14] | [15]

CC(=O)S[C@@H]1CC2=CC(=O)CC[C@]2(C)[C@H]2CC[C@@]3(C)[C@@H](CC[C@@]34CCC(=O)O4)[C@H]12
active: [1] 37.4 µM | [2] 54.6 µM | [3] 82.3 µM | [4] 29.1 µM | [5] 54.7 µM | [6] 44.1 µM | [7] 39.3 µM | [8] 35 µM | [9] 100 µM | [11] 46.4 µM | [12] 49.3 µM | [13] 48.6 µM | [14] 40.3 µM | [15] 96.8 µM
inactive: [10]

CCCCCOC(=O)COc1cc(N2C(=O)C3=C(CCCC3)C2=O)c(F)cc1Cl
inactive: [1] | [2] | [3] | [4] | [6] | [8] | [9] | [17] | [10] | [12] | [13] | [15]
active: [7] 105 µM | [11] 119 µM

CCCCOC(=O)C(C)Oc1ccc(Oc2ccc(C(F)(F)F)cn2)cc1 (centres undefined)
inactive: [1] | [2] | [16] | [3] | [4] | [5] | [6] | [7] | [8] | [10] | [11] | [12] | [13] | [14] | [15]
active: [9] 34.9 µM

CCOC(=O)NCCOc1ccc(Oc2ccccc2)cc1
inactive: [1] | [2] | [18] | [4] | [5] | [6] | [8] | [11] | [12] | [13] | [14] | [15]
active: [3] 56.2 µM | [9] 78.2 µM | [10] 79.4 µM
